Target: Alpha-2C adrenergic receptor (Homo sapiens) (UniProt P18825)
Test: compounds altering alpha2C-coupled GIRK flux – cell-based, HEK293 alpha2C/GIRK1/2, thallium flux, primary screen (AID 624);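 further: slope of fluorescence ratio to pre-addition baseline per second over 15 to 24 s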
Details: thallium flux BTC fluorescence, at 10 µM, actives lie on both sides

Chain of Alpha-2C adrenergic receptor (Homo sapiens) (P18825 whole entry, looked up): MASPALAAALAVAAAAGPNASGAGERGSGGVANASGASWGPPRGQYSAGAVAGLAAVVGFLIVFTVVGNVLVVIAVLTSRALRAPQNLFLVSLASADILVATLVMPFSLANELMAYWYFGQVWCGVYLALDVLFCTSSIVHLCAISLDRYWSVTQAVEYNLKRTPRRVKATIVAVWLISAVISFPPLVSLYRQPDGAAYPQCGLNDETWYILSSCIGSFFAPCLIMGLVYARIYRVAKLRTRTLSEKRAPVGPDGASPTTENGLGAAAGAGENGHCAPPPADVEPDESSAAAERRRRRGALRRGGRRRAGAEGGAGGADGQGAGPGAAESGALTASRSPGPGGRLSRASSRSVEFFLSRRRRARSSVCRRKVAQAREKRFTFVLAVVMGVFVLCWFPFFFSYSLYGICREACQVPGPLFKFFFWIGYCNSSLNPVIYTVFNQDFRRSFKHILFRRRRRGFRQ

slope, inactive:
COc1ccc(C(CNC(=O)c2cc(C)oc2C)N2CCOCC2)cc1 (stereo not drawn) 0.00615, O=C(CSc1ccc2nnc(-c3ccccc3)n2n1)N1CCN(c2ccccc2)CC1 0.00674, O=C1NC(=O)C(CC(=O)N(Cc2ccco2)C2(C(=O)NC3CCCC3)CCCCC2)N1 (stereo not drawn) 0.00746, O=C(NCc1cccs1)c1cc2c(s1)CCCC2 0.0052, O=C(c1ccc(-c2ccccc2)cc1)N1CCN(c2ncccn2)CC1 0.00541, Cc1noc(/C=C/N(C)C)c1S(=O)(=O)N1CCCC(C(=O)N2CCc3ccccc32)C1 (stereo not drawn) 0.00689, Cc1cccnc1NC(=O)CCCN1C(=O)c2ccccc2C1=O 0.00485, O=C1CC(c2ccccc2)CC(O)=C1C=NCCN1CCOCC1 (stereo not drawn) 0.00626, CCCCNC(=O)c1nc2ncc(Br)cn2n1 0.00578, COc1ccc(NC(=O)C(C)NS(=O)(=O)c2ccc(NC(C)=O)cc2)cc1Cl (stereo not drawn) 0.00739, CCOc1cc(NC(=O)c2ccco2)c(OCC)cc1NC(=O)Cc1cccc(OC)c1 0.00431, COc1ccccc1Nc1nc2ccccc2[nH]1 0.00559, CCN1CCN(c2ncnc3c2cnn3-c2ccc(C)cc2C)CC1 0.00772, Cn1c(=O)[nH]c(=O)c2c1nc(NCCCn1ccnc1)n2Cc1cccc(Br)c1 0.006, CN1CCN(C(=O)C2CCN(S(=O)(=O)c3ccc4c(c3)oc(=O)n4C)CC2)CC1 0.00694, CN(c1ccccc1C(N)=O)S(=O)(=O)c1ccccc1 0.00547, COCC(=O)N(C)c1nnc(-c2ccccn2)s1 0.0059, CCOC(=O)C1CCCN(C(=O)c2sc3nc(-c4ccccc4)cn3c2C)C1 (stereo not drawn) 0.00524, Cc1cc(C)nc(NC(=O)c2c(-c3c(Cl)cccc3Cl)noc2C)n1 0.00547, O=C(Nc1cnn(C23CC4CC(CC(C4)C2)C3)c1)c1cnn2c(C(F)(F)F)cc(-c3ccco3)nc12 0.00429, O=C(O)c1cccn2c(=O)c3ccccc3nc12 0.0061, CC(C)Cn1c(N)c(C(=O)NCc2cccs2)c2nc3ccccc3nc21 0.00389, CCCS(=O)(=O)N1CCN(C(=O)c2cccs2)CC1 0.00496, Cc1nc(C)c(C(=O)C2=C(O)C(=O)N(CCN3CCOCC3)C2c2ccco2)s1 (stereo not drawn) 0.00517, Cc1ccc(S(=O)(=O)N2C(=O)CCC2C(=O)Nc2ccc3c(c2)OCCO3)cc1 (stereo not drawn) 0.00315, COc1cccc(C2=NOC(C(=O)N3CCc4ccccc4C3)C2)c1 (stereo not drawn) 0.00592, Cc1ccccc1C1CC(c2ccccc2)Nc2ncnn21 (stereo not drawn) 0.00646, O=S(=O)(c1cccc2nsnc12)N1CCN(c2ncccn2)CC1 0.00508, CCN(CC)S(=O)(=O)c1cccc(-c2nnc(SCC(N)=O)n2CCc2ccccc2)c1 0.00663, O=C(O)c1cc(Cl)c(Cl)cc1C(=O)N1CCCC1 0.00644, Cc1cccc(N2C(=O)CC(N3CCN(c4cccc(C(F)(F)F)c4)CC3)C2=O)c1 (stereo not drawn) 0.00436, COCCN(CCOC)c1ncnc2c1cnn2-c1ccccc1 0.00603, Cc1csc(NC(=O)C2CCCO2)n1 (stereo not drawn) 0.00887, COC(=O)c1cc2oc(C)cc2n1CC(=O)Nc1ccc(C)c(C)c1 0.00552, CCOc1ccc2nc(NC(=O)C3CCCN(S(=O)(=O)c4c(C)noc4C)C3)sc2c1 (stereo not drawn) 0.00699, Cc1ccccc1-n1nnnc1SCC(=O)Nc1ccc(S(=O)(=O)N2CCCC2)cc1 0.00566, Nn1cnnc1SCC(=O)Nc1ccc2c(c1)OCCO2 0.00546, CCN(CC)S(=O)(=O)c1ccc(F)c(C(=O)NCCC(C)C)c1 0.00438, CCc1ccc(NC(=O)C2CC(=O)N(C(C)C)C2)cc1 (stereo not drawn) 0.00536

Test system: not listed separately
Test: blockers of RIG-like receptor reporter activation – cell-based, Sendai virus stimulus, luciferase, 10K MLSCN set, TLR/RLR signaling modifier project, primary screen (AID 602276;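 active means inhibition at or above 50% at 10 µM; inactive means inhibition below 50%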;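 further: firefly luciferase from ISG56 promoter only with Renilla not read in this screen; 0% = Sendai virus plus DMSO and 100% = medium plus DMSO without virus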)
Details: HEK293 RL24 IRF3 luciferase reporter, at 10 µM, hits give high values

inhibition, inactive:
COc1ccc(C(CNC(=O)c2cc(C)oc2C)N2CCOCC2)cc1 (stereo not drawn) 11.1%, O=C(CSc1ccc2nnc(-c3ccccc3)n2n1)N1CCN(c2ccccc2)CC1 -9.77%, O=C1NC(=O)C(CC(=O)N(Cc2ccco2)C2(C(=O)NC3CCCC3)CCCCC2)N1 (stereo not drawn) -0.4%, O=C(NCc1cccs1)c1cc2c(s1)CCCC2 -44.6%, O=C(c1ccc(-c2ccccc2)cc1)N1CCN(c2ncccn2)CC1 2.14%, Cc1noc(/C=C/N(C)C)c1S(=O)(=O)N1CCCC(C(=O)N2CCc3ccccc32)C1 (stereo not drawn) 11.8%, Cc1cccnc1NC(=O)CCCN1C(=O)c2ccccc2C1=O 11.3%, O=C1CC(c2ccccc2)CC(O)=C1C=NCCN1CCOCC1 (stereo not drawn) 7.02%, CCCCNC(=O)c1nc2ncc(Br)cn2n1 12.8%, COc1ccc(NC(=O)C(C)NS(=O)(=O)c2ccc(NC(C)=O)cc2)cc1Cl (stereo not drawn) 12.1%, CCOc1cc(NC(=O)c2ccco2)c(OCC)cc1NC(=O)Cc1cccc(OC)c1 -6.51%, COc1ccccc1Nc1nc2ccccc2[nH]1 -19.5%, CCN1CCN(c2ncnc3c2cnn3-c2ccc(C)cc2C)CC1 10.8%, Cn1c(=O)[nH]c(=O)c2c1nc(NCCCn1ccnc1)n2Cc1cccc(Br)c1 16.8%, CN1CCN(C(=O)C2CCN(S(=O)(=O)c3ccc4c(c3)oc(=O)n4C)CC2)CC1 8.49%, CN(c1ccccc1C(N)=O)S(=O)(=O)c1ccccc1 13%, COCC(=O)N(C)c1nnc(-c2ccccn2)s1 -7.53%, CCOC(=O)C1CCCN(C(=O)c2sc3nc(-c4ccccc4)cn3c2C)C1 (stereo not drawn) -20.7%, Cc1cc(C)nc(NC(=O)c2c(-c3c(Cl)cccc3Cl)noc2C)n1 -2.48%, O=C(Nc1cnn(C23CC4CC(CC(C4)C2)C3)c1)c1cnn2c(C(F)(F)F)cc(-c3ccco3)nc12 8.99%, O=C(O)c1cccn2c(=O)c3ccccc3nc12 8.6%, CC(C)Cn1c(N)c(C(=O)NCc2cccs2)c2nc3ccccc3nc21 14.5%, CCCS(=O)(=O)N1CCN(C(=O)c2cccs2)CC1 13.1%, Cc1nc(C)c(C(=O)C2=C(O)C(=O)N(CCN3CCOCC3)C2c2ccco2)s1 (stereo not drawn) 11%, Cc1ccc(S(=O)(=O)N2C(=O)CCC2C(=O)Nc2ccc3c(c2)OCCO3)cc1 (stereo not drawn) 10.3%, COc1cccc(C2=NOC(C(=O)N3CCc4ccccc4C3)C2)c1 (stereo not drawn) -5.64%, Cc1ccccc1C1CC(c2ccccc2)Nc2ncnn21 (stereo not drawn) 3.07%, O=S(=O)(c1cccc2nsnc12)N1CCN(c2ncccn2)CC1 12.7%, CCN(CC)S(=O)(=O)c1cccc(-c2nnc(SCC(N)=O)n2CCc2ccccc2)c1 7.68%, O=C(O)c1cc(Cl)c(Cl)cc1C(=O)N1CCCC1 9.27%, Cc1cccc(N2C(=O)CC(N3CCN(c4cccc(C(F)(F)F)c4)CC3)C2=O)c1 (stereo not drawn) 10.3%, COCCN(CCOC)c1ncnc2c1cnn2-c1ccccc1 -24.8%, Cc1csc(NC(=O)C2CCCO2)n1 (stereo not drawn) -2.56%, COC(=O)c1cc2oc(C)cc2n1CC(=O)Nc1ccc(C)c(C)c1 -0.339%, CCOc1ccc2nc(NC(=O)C3CCCN(S(=O)(=O)c4c(C)noc4C)C3)sc2c1 (stereo not drawn) -4.49%, Cc1ccccc1-n1nnnc1SCC(=O)Nc1ccc(S(=O)(=O)N2CCCC2)cc1 23.8%, Nn1cnnc1SCC(=O)Nc1ccc2c(c1)OCCO2 1.38%, CCN(CC)S(=O)(=O)c1ccc(F)c(C(=O)NCCC(C)C)c1 -18.3%, CCc1ccc(NC(=O)C2CC(=O)N(C(C)C)C2)cc1 (stereo not drawn) 7.09%

Reference: PubChem BioAssay
